Screening data (PubChem BioAssay)
In the library only some 3.9% were active in any assay of this set; here they are far more common.
PrPC TRFRET: inhibitors of human cell surface prion protein PrPC; TR-FRET read-out; inhibition, % at 13.8 µM; actives 0.43% (n = 370,000); AID 720596; in the data active means inhibition above about 24%
GDH-TPI counter-1: counter-screen for M. tuberculosis FBA inhibitors: GDH-TPI coupled enzymes; actives 1.2% (n = 360,000); GDH-TPI coupled enzyme counterscreen, NADH absorbance; inhibition, % at 4.8 µM; AID 588335; in the data active means inhibition above about 30%
FBA Mtb inh: inhibitors of M. tuberculosis fructose-bisphosphate aldolase; actives 2.3% (n = 360,000); P9WQA3; inhibition, % at 1 µM; purified M. tuberculosis FBA, fluorescence read-out
BH1578 lux ind: quorum light induction in luxS cqsA deficient V. cholerae; activation, % at 18.7 µM; actives 0.16% (n = 350,000); V. cholerae BH1578 lux reporter, luminescence, 6 h; in the data active means activation mostly above about 9.7%, no sharp cut-off
3CLpro inhibitor: SARS-CoV 3CLpro protease inhibition; P0C6X7; recombinant SARS-CoV 3CLpro, quenched FRET peptide cleavage; inhibition, % at 6 µM; actives 0.14% (n = 290,000); AID 1706; in the data active means inhibition above about 12%
Mtb FBA confirm: confirmation of M. tuberculosis fructose-bisphosphate aldolase inhibitors; shares compounds with FBA Mtb inh; purified M. tuberculosis FBA, fluorescence read-out; inhibition, % at 1 µM; actives 78% (n = 5,600); AID 651616
GDH-TPI counter-2: GDH-TPI inhibition counter-screen for FBA inhibitors. AID 652141. inhibition, % at 1 µM. actives 81% (n = 5,600). GDH-TPI coupled enzyme counterscreen, fluorescence. shares compounds with FBA Mtb inh; in the data active means inhibition above about 10%
PrPC confirm: confirmation of inhibitors of cell surface human prion protein | shares compounds with PrPC TRFRET | cell surface PrPC level, TR-FRET | inhibition, % at 13.8 µM | actives 65% (n = 1,500) | AID 743200; in the data active means inhibition above about 25%
LD9 tox: counter-screen for PrPc inhibitors: cytotoxicity in LD9 cells | luminescence viability | AID 743201 | shares compounds with PrPC TRFRET | actives 29% (n = 1,500) | inhibition, % at 13.8 µM; in the data active means inhibition above about 9.5%
A number is an active result; - = inactive; . = not tested or not shown; + = active, no number; ! = repeats disagree. Unless noted, no stated cut-off is given here; in the data, active means inhibition above about 27%; inactive means the rest.

SMILES | PrPC TRFRET | GDH-TPI counter-1 | FBA Mtb inh | BH1578 lux ind | 3CLpro inhibitor | Mtb FBA confirm | GDH-TPI counter-2 | PrPC confirm | LD9 tox
N#CCCCc1cc2ccccc2cn1 | - | - | - | - | . | . | . | . | .
Nc1ncc(-c2ccc(F)cc2)nc1N1CCN(CCO)CC1 | - | - | 47 | - | . | 123 | 89 | . | .
OCCn1nc2c3ccccc3nc-2n(-c2ccccc2)c1=S | - | - | 30.7 | - | - | 135.6 | 116.4 | . | .
O=C(COC(=O)/C=C/c1ccccc1)NC1CCCCC1 | - | - | - | - | . | . | . | . | .
c1ccc2sc(Nc3nc4cc5c(cc4s3)OCO5)nc2c1 | 80 | - | 29 | - | - | - | - | 63 | -
COc1ccc(C(=O)N/N=C(\c2ccccc2)c2ccccn2)cc1 | 28 | - | 49 | - | - | 147 | 116 | 26 | 39
CC1=C(C#N)C(c2ccc(O)cc2)C2=C(CCCC2=O)N1 (centres undefined) | - | - | - | - | - | . | . | . | .
CC(C)n1cnc2c(Nc3cccc(Cl)c3)nc(NCCCO)nc21 | - | - | 34 | - | . | 130 | 98 | . | .
CCOC(=O)C1CCN(S(=O)(=O)c2ccc3c(c2)CC(=O)N3)CC1 | - | - | - | - | - | . | . | . | .
Cn1c(=O)c2cc(NC(=S)NC3CC3)ccc2n1Cc1ccc(F)cc1 | - | - | - | - | . | . | . | . | .
O=C(Nc1nc(-c2ccccc2)cs1)c1ccccc1NS(=O)(=O)c1ccc(F)cc1 | 35 | - | 37 | - | - | + | + | 30 | 32
N#Cc1ccc(CNc2cnccn2)cc1 | - | - | 68.6 | - | - | - | - | . | .
O=C(CN1CCCCCC1)Nc1ccccc1C(=O)Nc1ccccc1 | - | - | - | - | . | . | . | . | .
C=CCn1c(=S)sc2c(=O)[nH]cnc21 | - | - | - | - | - | . | . | . | .
COc1ccc(-c2oc3ccccc3c2C(=O)OCc2ccccc2)cc1 | - | - | 98.5 | - | - | + | 175.4 | . | .
O=C(c1ccc2nc(-c3ccccc3)c(-c3ccccc3)nc2c1)N1CCCCC1 | - | - | 33.5 | - | - | 92.6 | 63.5 | . | .
CCCCNc1c(-c2ccc(Sc3ccc(OC)cc3)cc2)nc2cc(C)ccn12 | - | - | 53 | - | . | 54 | 60 | . | .
CN(C)C(=O)COC(=O)/C=C/c1cn(-c2ccccc2)nc1-c1cccs1 | - | - | - | - | - | . | . | . | .
Cc1ccccc1OCCC(=O)Nc1ccc2c(C)cc(=O)oc2c1 | 38 | - | 95 | - | - | 183 | 153 | 27 | -
COc1ccc(C2CC(c3ccccc3Br)=NN2c2ccc(S(N)(=O)=O)cc2)cc1 (centres undefined) | - | - | 46 | - | . | 154 | 77 | . | .
COC(=O)C1=C(C)NC(=O)NC1c1ccccc1Cl (centres undefined) | - | - | - | - | - | . | . | . | .
Cc1ccc(F)cc1-c1cc(C(=O)NCc2cc(C(F)(F)F)cc(C(F)(F)F)c2)[nH]n1 | - | - | - | - | . | . | . | . | .
O=C(Nc1ccc2c(c1)OCO2)c1cc(-c2cccc(O)c2)on1 | - | - | - | - | - | . | . | . | .
O=C(N/N=C/c1cccnc1)c1ccco1 | - | - | - | - | - | . | . | . | .
CCOC(=O)C(C)Sc1nc(-c2ccco2)cc(C(F)(F)F)c1C#N (centres undefined) | 33 | - | 29 | - | - | 124 | 95 | 49 | -
SMILES | PrPC TRFRET | GDH-TPI counter-1 | FBA Mtb inh | BH1578 lux ind | 3CLpro inhibitor | Mtb FBA confirm | GDH-TPI counter-2 | PrPC confirm | LD9 tox
O=c1cc(CN(Cc2ccccc2)Cc2ccccc2)c2c(ccc3ccccc32)o1 | - | . | - | . | . | . | . | . | .
COc1cccc2sc3cc(NCc4ccc5c(c4)OCO5)ccc3c(=O)c12 | 94 | 39 | 53 | - | . | - | 19 | 139 | -
C[C@@H]1CN([C@@H](C)CN(C)C)C(=O)c2cc(NC(=O)Nc3ccccc3)ccc2O[C@@H](C)CCCCO[C@H]1CN(C)S(=O)(=O)c1ccc(F)cc1 | - | . | . | . | . | . | . | . | .
Fc1ccc(N2N=C(c3cccs3)CC2c2ccccc2)cc1 (centres undefined) | - | - | - | - | - | . | . | . | .
CCOc1ccc(C(=O)NCC(=O)N2CCC3(CC2)NCCc2[nH]cnc23)cc1 | - | - | - | - | - | . | . | . | .
O=c1[nH]c2cc3c(cc2cc1CN(CC1CCCO1)S(=O)(=O)c1ccccc1)OCCO3 (centres undefined) | 55 | - | 28 | - | - | - | - | - | -
CNc1oc(-c2ccccc2Cl)nc1C#N | - | - | - | - | - | . | . | . | .
O=c1/c(=C/c2ccc(O)cc2)sc2nc3cc(Br)cnc3n12 | . | . | . | . | - | . | . | . | .
CCOC(=O)c1sc(NC(=O)CSc2nc(-c3ccco3)cc(C(F)(F)F)n2)c(C#N)c1C | - | - | - | - | - | . | . | . | .
N#CC(C#N)=C1NC(N)=C(C#N)C(c2ccccc2)=C1C#N | 74 | 33 | 71 | - | - | 86 | 74 | 103 | -
CN1CCN(CC(=O)N2N=C(c3cccs3)CC2c2ccco2)CC1 (centres undefined) | - | - | - | - | - | . | . | . | .
Cc1cccc(C(=O)N/N=C/c2ccccn2)c1 | - | - | - | - | - | . | . | . | .
CCCCNc1c(-c2ccc(OC)c(SC3CCCCC3)c2)nc2ccc(C)cn12 | 38! | - | 36 | - | . | + | 161 | 50 | 53
Cc1cc(C(=O)NCCN2CCCCC2C)n(-c2ccccc2)n1 (centres undefined) | - | - | - | - | - | . | . | . | .
COc1ccccc1-c1nnc(Nc2nc3c(OC)cccc3s2)o1 | 42 | 43 | 33 | - | - | 40 | 41 | 69 | 40
Cc1ccc(NC(=O)C2C3CCC(O3)C2C(=O)O)cc1Cl (centres undefined) | - | - | - | - | - | . | . | . | .
O=C(NCc1ccco1)C1CCCN(S(=O)(=O)c2cccs2)C1 (centres undefined) | - | . | . | . | . | . | . | . | .
COc1cc(Cn2c3ccc(NC(=O)CCc4ccc(O)cc4)cc3c(=O)n2C)ccc1F | 28 | - | 111 | - | . | 169 | 125 | - | -
O=C(c1cc2c(s1)-c1ccccc1S(=O)(=O)C2)N1CCN(Cc2ccccc2)CC1 | - | - | - | - | - | . | . | . | .
COCCNC(=O)[C@H]1N2C(=O)c3ccccc3C2SC1(C)C (some centres undefined) | - | - | - | - | - | . | . | . | .
COc1ccc(OC)c(CC(=O)Nc2ccc3c(c2)c(=O)n(C)n3Cc2cccc(C(F)(F)F)c2)c1 | 82 | - | 111 | - | . | 36 | 28 | 29 | -
Cc1cc2oc(=O)cc(COC(=O)c3n[nH]c4ccccc34)c2cc1C | - | - | - | - | - | . | . | . | .
